# Results reported in PubChem BioAssay (NCATS).
# Values joined by “and” are separate entries in the source; they are usually repeats but may differ in a detail not shown here. Equal values may be shown once. A number with no mark means an inactive call. Results filed as inconclusive are left out. Entries that show only a call come without a potency. Active and inactive are the calls of the source. Unless noted, calls follow the shape of the dose curve; as a rule, active = well fitted curve in the direction sought with a large enough effect; inconclusive = small, poorly fitted or top-dose-only effect, or another doubt; inactive = no such curve, though single readings can be large; an effect the other way counts as inactive or inconclusive.
# Assays:
# [1] = Cell Viability - MRC5 (AID 434; calls by dose curve;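 also: potency is read from the fitted curve at half-maximal effect; cells exposed to compound for 40 hours at 37 °C; potency reflects cytotoxicity seen as loss of intracellular ATP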); settings: MRC5 lung fibroblast viability, qHTS
# Method in brief: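 Decrease in intracellular ATP, quantified by luciferase light output, reflects compound toxicity toward MRC5 cells exposed for 40 hr in complete culture medium. Concentration-response curves, scaled between DMSO and 100 uM tamoxifen, gave AC50 values.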
# [2] = Cellular Toxicity (caspase-3) HUV-EC-C (AID 656); settings: HUV-EC-C cells, caspase-3 activation (apoptosis), vehicle = 0, 100 µM tamoxifen = 100%; series mostly up to 92.2 µM
# Method in brief: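 Luminescent Caspase-Glo 3/7 readout after 16 h, 37 °C compound exposure of HUV-EC-C endothelial cells, 1000 per well, complete medium. AC50 derived by Hill fitting, with DMSO as baseline and 100 uM tamoxifen as full activation.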
# [3] = Cellular Toxicity (caspase-3) BJ (AID 658); settings: BJ fibroblasts, luminescence, normalized: DMSO 0%, staurosporine 100%; series mostly up to 91.7 µM;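 also: cells exposed to compound for 16 hours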
# Method in brief: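 Plated BJ cells (1000/well) rested 5 hr, received compound for 16 hr at 37 °C, then Caspase-Glo 3/7 reagent for 1 hr at room temperature before luminescence reading.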
# [4] = Cellular Toxicity (caspase-3) Mesangial (AID 660); settings: mesangial cells, normalized: DMSO 0%, 100 µM tamoxifen 100%; series mostly up to 91.7 µM;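 also: combined caspase 3 and 7 activity read by Caspase-Glo luminescence; cells exposed to compound for 16 h before the caspase read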
# Method in brief: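 Caspase 3/7 activation measured by Caspase-Glo 3/7 luminescence (20 min, room temperature) following 16 h exposure of mesangial cells (1000/well); AC50 from Hill-equation fit, normalized to DMSO and 100 uM tamoxifen.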
# [5] = molecular target: Cytochrome P450 3A4 (Homo sapiens) (UniProt P08684); assay: qHTS Assay for Inhibitors and Substrates of Cytochrome P450 3A4 (AID 884); settings: recombinant CYP3A4, Luciferin-PPXE luminescence; series mostly up to 57.1 µM; also: nearly all actives have a fitted effect of over 50% in size; also: potency is read from the fitted curve at half-maximal effect
# Chain of Cytochrome P450 3A4 (Homo sapiens) (P08684 whole entry, looked up): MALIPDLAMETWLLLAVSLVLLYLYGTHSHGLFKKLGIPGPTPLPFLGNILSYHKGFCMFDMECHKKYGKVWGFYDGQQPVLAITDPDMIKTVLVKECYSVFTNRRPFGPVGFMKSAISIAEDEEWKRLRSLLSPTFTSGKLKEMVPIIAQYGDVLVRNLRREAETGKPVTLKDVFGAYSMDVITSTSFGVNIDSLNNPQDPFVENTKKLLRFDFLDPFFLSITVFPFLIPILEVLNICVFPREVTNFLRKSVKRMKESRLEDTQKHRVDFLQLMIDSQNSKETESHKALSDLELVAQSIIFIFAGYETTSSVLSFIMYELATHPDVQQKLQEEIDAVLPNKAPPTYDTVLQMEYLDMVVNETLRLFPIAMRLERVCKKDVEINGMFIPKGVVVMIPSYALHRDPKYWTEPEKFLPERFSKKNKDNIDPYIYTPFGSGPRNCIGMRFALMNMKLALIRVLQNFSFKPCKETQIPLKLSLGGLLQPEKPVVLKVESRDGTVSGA
# Method in brief: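 Luminescent readout of luciferin produced by CYP3A4 (20 nM) dealkylation of Luciferin-PPXE, 25 uM (its KM). NADPH-driven reaction ran 60 min at RT after 10 min compound preincubation; data scaled to 57 uM ketoconazole as 100% inhibition.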
# [6] = Cell Viability - LYMP1-002 - Assay at 16 hr (AID 948); settings: LYMP1-002 lymphoblastoid cell viability; series mostly up to 92.2 µM
# Method in brief: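 ATP luminescence (CellTiter-Glo) was measured after 16 hr compound exposure at 37 C of 2500 lymphoblastoid LYMP1-002 cells per well. Concentration-response curves were fitted with the Hill equation to give AC50.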
# [7] = MultiTox-Fluor Cytotoxicity Assay - LYMP1-003 - Dead Cells (AID 961); settings: LYMP1-003 lymphoblastoid cells, dead-cell protease fluorescence; series mostly up to 92.2 µM; also: nearly all actives have a fitted effect of over 70% in size
# Method in brief: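 Acute toxicity is scored as increased dead-cell protease activity in human lymphoblastoid LYMP1-003 cells after 16 h compound exposure in complete culture medium. Activity is normalized to DMSO basal and 15 uM tetraoctylammonium bromide as full response.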
# [8] = Cell Viability - LYMP2-003 (AID 965); settings: LYMP2-003 lymphoblastoid cell viability; series mostly up to 92.2 µM;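 also: cells exposed to compounds for 24 h before reading; nearly all actives have a fitted effect of over 50% in size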
# Method in brief: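 CellTiter-Glo luminescence quantified ATP loss after 24 h compound treatment of LYMP2-003 lymphoblastoid cells at 37 C. Titration series were fitted with the standard Hill equation to give AC50.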
# [9] = Cell Viability - LYMP2-011 (AID 969); settings: LYMP2-011 lymphoblastoid cells viability; series mostly up to 92.2 µM; also: nearly all actives have a fitted effect of over 60% in size
# Method in brief: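 Cytotoxicity qHTS with ATP content as read-out: lymphoblastoid cells (2500/well) exposed to compound for 24 h at 37 C, then luciferase luminescence measured. Concentration-response data fitted with the standard Hill equation to give AC50.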
# [10] = Cell Viability - LYMP2-026 (AID 989); settings: LYMP2-026 lymphoblastoid cell viability, qHTS; series mostly up to 92.2 µM; also: nearly all actives have a fitted effect of over 50% in size
# Method in brief: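 Cytotoxicity read as ATP-dependent luminescence (CellTiter-Glo, 30 min room temperature) after 24 h compound treatment at 37 C. LYMP2-026 lymphoblastoid line seeded at 2500 cells/well; AC50 derived by standard Hill equation.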
# [11] = Cell Viability - LYMP1-002 - Assay at 24 hr (AID 993); settings: LYMP1-002 lymphoblastoid cells viability; series mostly up to 92.2 µM
# Method in brief: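 qHTS cytotoxicity at 24 h: CellTiter-Glo ATP luminescence in lymphoblastoid line LYMP1-002 incubated with compound at 37 °C. Concentration-response modeled with the Hill equation for AC50; tetraoctylammonium bromide served as positive control.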
# [12] = qHTS assay for small molecule disruptors of the mitochondrial membrane potential - 1 hr assay (AID 651754; calls by dose curve; also: nearly all actives have a fitted effect of over 35% in size); settings: series mostly up to 92.2 µM
# Method in brief: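 Mitochondrial potential in living HepG2 cells after 1 hr compound treatment at 37C was read with Mito-MPS dye added for a further 30 min. Red aggregate and green monomer fluorescence were measured; loss of potential leaves dye as cytoplasmic monomers.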
# [13] = qHTS assay for small molecule disruptors of the mitochondrial membrane potential - 5 hr assay (AID 651755; calls by dose curve; also: nearly all actives have a fitted effect of over 40% in size); settings: JC-1-type ratio dye; series mostly up to 92.2 µM
# Method in brief: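 Seed HepG2 overnight, add compound, incubate 5 hr at 37C and 5% CO2, stain 30 min with Mito-MPS, then measure monomer (490/535 nm) and aggregate (540/590 nm) fluorescence.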
# [14] = qHTS assay for environmental chemicals that activate the Aryl hydrocarbon Receptor (AhR) signaling pathway (AID 651777); settings: 1A2-DRE human hepatoma cells, luciferase, 24 h; activation: active compounds read high; also: nearly all actives have a fitted effect of over 15% in size; also: potency is read from the fitted curve at half-maximal effect
# Method in brief: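 Stable CYP1A2 promoter/DRE-luciferase human hepatoma line treated 24 hr; One-Glo luminescence, 30 min RT.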
# [15] = molecular target: Peroxisome proliferator-activated receptor alpha (Homo sapiens) (UniProt Q07869); assay: qHTS assay for small molecule agonists of the peroxisome proliferator-activated receptor alpha (PPARalpha) signaling pathway (AID 651778); settings: PathHunter PPARalpha complementation, chemiluminescence, 6 h; active compounds read high
# Chain of Peroxisome proliferator-activated receptor alpha (Homo sapiens) (Q07869 whole entry, looked up): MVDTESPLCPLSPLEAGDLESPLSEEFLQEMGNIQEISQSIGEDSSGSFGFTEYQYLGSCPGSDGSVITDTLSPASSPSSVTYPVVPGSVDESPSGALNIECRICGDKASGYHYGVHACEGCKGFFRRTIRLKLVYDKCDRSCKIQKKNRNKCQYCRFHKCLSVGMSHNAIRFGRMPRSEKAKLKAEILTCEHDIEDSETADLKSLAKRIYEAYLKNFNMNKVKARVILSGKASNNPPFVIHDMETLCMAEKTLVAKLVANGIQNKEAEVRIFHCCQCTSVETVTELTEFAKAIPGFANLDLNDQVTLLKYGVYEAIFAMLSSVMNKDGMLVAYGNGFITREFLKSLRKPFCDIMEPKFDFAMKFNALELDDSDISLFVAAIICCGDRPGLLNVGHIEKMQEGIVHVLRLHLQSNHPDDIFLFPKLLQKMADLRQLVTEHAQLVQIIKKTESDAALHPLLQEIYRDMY
# Method in brief: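 Cells plated at 2,000/well and held overnight at 37 C, 5% CO2, then compound added by pin tool for 6 hr; after PathHunter detection reagent and 60 min at room temperature, chemiluminescence from enzyme complementation was read.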
# [16] = molecular target: Nuclear receptor ROR-gamma (Homo sapiens) (UniProt P51449); assay: qHTS assay for small molecule antagonists of the retinoid-related orphan receptor gamma (ROR-gamma) signaling pathway (AID 651802); settings: ROR-gamma antagonist cell reporter assay; series mostly up to 92.2 µM;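 also: CHO cells with doxycycline-induced ROR-gamma expression; luciferase reporter luminescence driven by ROR response element; nearly all actives have a fitted effect of over 60% in size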
# Chain of Nuclear receptor ROR-gamma (Homo sapiens) (P51449 whole entry, looked up): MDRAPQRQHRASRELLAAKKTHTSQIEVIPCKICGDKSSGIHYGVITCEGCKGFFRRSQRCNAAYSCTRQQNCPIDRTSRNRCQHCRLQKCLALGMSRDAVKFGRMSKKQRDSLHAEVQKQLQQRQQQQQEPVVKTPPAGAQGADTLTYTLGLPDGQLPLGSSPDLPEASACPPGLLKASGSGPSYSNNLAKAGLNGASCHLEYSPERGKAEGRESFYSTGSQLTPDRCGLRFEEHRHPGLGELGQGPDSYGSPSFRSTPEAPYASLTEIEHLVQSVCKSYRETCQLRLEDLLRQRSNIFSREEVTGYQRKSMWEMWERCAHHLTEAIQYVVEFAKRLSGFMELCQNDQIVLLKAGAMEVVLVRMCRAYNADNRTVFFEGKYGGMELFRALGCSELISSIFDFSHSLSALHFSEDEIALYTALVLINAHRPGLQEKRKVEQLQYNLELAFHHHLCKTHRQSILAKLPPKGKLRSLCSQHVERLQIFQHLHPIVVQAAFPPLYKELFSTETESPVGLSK
# Method in brief: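 Luminescence (One-Glo, 30 min RT) measured 16 h after compound addition and doxycycline induction at 37C. Reporter: RORE-luciferase under TET-inducible ROR-gamma in CHO cells.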
# [17] = molecular target: Nuclear receptor subfamily 1 group I member 2 (Rattus norvegicus) (UniProt Q9R1A7); assay: qHTS assay for small molecule activators of the rat pregnane X receptor (rPXR) signaling pathway (AID 651751; call rule not given here); settings: rPXR reporter cells, luciferase (One-Glo), 24 h
# Chain of Nuclear receptor subfamily 1 group I member 2 (Rattus norvegicus) (Q9R1A7 whole entry, looked up): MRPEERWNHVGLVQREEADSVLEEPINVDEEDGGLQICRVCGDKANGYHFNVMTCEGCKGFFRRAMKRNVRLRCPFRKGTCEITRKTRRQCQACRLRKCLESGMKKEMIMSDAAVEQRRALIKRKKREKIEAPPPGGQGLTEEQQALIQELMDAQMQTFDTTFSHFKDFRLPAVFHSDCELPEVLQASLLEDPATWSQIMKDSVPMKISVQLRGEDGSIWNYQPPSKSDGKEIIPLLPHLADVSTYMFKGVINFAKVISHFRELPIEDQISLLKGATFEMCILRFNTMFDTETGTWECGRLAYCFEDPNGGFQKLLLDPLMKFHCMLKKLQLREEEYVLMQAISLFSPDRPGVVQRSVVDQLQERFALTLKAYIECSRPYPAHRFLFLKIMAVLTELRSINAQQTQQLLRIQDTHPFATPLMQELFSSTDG
# [18] = qHTS assay for small molecule activators of the human pregnane X receptor (PXR) signaling pathway (AID 720659; call rule not given here); settings: DPX-2 HepG2 CYP3A4-luciferase, 24 h; series mostly up to 92.3 µM
# [19] = Cellular Toxicity (caspase-3) H-4-II-E (AID 663); settings: H-4-II-E rat hepatoma; Potency: caspase-3 activation; series mostly up to 92.2 µM;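 also: cells exposed to compound for 16 hr before readout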
# Method in brief: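 Caspase 3/7 activation measured in H-4-II-E cells in complete culture medium after 16 hr treatment at 37 °C, using luciferase-coupled substrate readout; AC50 values come from Hill-equation fits of normalized concentration-response data.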
# [20] = Cell Viability - LYMP2-013 (AID 970); settings: LYMP2-013 lymphoblastoid cells viability; series mostly up to 92.2 µM; also: nearly all actives have a fitted effect of over 55% in size
# Method in brief: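 qHTS cytotoxicity: ATP-dependent luminescence (CellTiter-Glo, 30 min room temperature) read after 24 h compound exposure at 37 C of 2500 LYMP2-013 lymphoblastoid cells per well. Concentration-response fitted with Hill equation to give AC50.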
smiles,measurement,setting,value
Cc1cc(-c2cc(C)c(N)c(C)c2)cc(C)c1N,Potency,[1],> 92 µM
same,outcome,[2],inactive
same,outcome,[3],inactive
same,outcome,[4],inactive
same,Potency,[5],25.1 µM (active)
same,outcome,[6],inactive
same,Potency,[7],inactive
same,Potency,[8],inactive
same,Potency,[9],inactive
same,Potency,[10],inactive
same,Potency,[11],inactive
same,Potency,[12],inactive
same,Potency,[13],inactive
same,Potency,[14],10 µM (active)
same,max response,[15],-3.9%
same,Potency,[16],inactive
same,max response,[17],14.1%
same,outcome,[18],inactive
ClCC(Cl)CCl,Potency,[1],> 92 µM
same,outcome,[3],inactive
same,outcome,[4],inactive
same,Potency,[19],inactive
same,Potency,[5],inactive
same,outcome,[6],inactive
same,Potency,[7],inactive
same,Potency,[8],inactive
same,Potency,[9],inactive
same,Potency,[20],inactive
same,Potency,[10],inactive
same,Potency,[11],inactive
same,Potency,[12],inactive
same,Potency,[13],inactive
same,max response,[15],-4.72% and -1.22%
same,Potency,[16],inactive
same,max response,[17],8.27% and 1.68%
same,outcome,[18],inactive
N#CCCCCC#N,outcome,[2],inactive
same,outcome,[4],inactive
same,Potency,[19],inactive
same,Potency,[5],inactive
same,Potency,[7],inactive
same,Potency,[8],inactive
same,Potency,[9],inactive
same,Potency,[20],inactive
same,Potency,[10],inactive
same,Potency,[11],inactive
same,Potency,[12],inactive
same,Potency,[13],inactive
same,activation,[14],0.486%
same,max response,[15],-1.89%
same,Potency,[16],inactive
same,max response,[17],9.56%
same,outcome,[18],inactive
ClCC(Cl)Cl,Potency,[1],> 92 µM
same,outcome,[4],inactive
same,Potency,[5],inactive
same,outcome,[6],inactive
same,Potency,[7],inactive
same,Potency,[20],inactive
same,Potency,[11],inactive
same,Potency,[12],inactive
same,Potency,[13],inactive
same,activation,[14],1.04%
same,max response,[15],4.99%
same,Potency,[16],inactive
same,max response,[17],-0.324%
same,outcome,[18],inactive
CC(Cl)(Cl)Cl,outcome,[3],inactive
same,outcome,[4],inactive
same,Potency,[19],inactive
same,Potency,[5],inactive
same,outcome,[6],inactive
same,Potency,[7],inactive
same,Potency,[8],inactive
same,Potency,[9],inactive
same,Potency,[20],inactive
same,Potency,[10],inactive
same,Potency,[11],inactive
same,Potency,[12],inactive
same,Potency,[13],inactive
same,activation,[14],-0.393% and 0.414%
same,max response,[15],-3.93% and -1.58%
same,Potency,[16],inactive
same,max response,[17],-1.71% and -2.72%
same,outcome,[18],inactive
ClCCOCOCCCl,outcome,[3],inactive
same,outcome,[4],inactive
same,Potency,[19],inactive
same,Potency,[5],inactive
same,outcome,[6],inactive
same,Potency,[8],inactive
same,Potency,[9],inactive
same,Potency,[10],inactive
same,Potency,[11],inactive
same,Potency,[12],inactive
same,Potency,[13],inactive
same,activation,[14],0.193%
same,max response,[15],-0.0658%
same,Potency,[16],inactive
same,max response,[17],0.986%
same,outcome,[18],inactive
CSSC,outcome,[3],inactive
same,outcome,[4],inactive
same,Potency,[19],inactive
same,Potency,[5],inactive
same,outcome,[6],inactive
same,Potency,[7],inactive
same,Potency,[8],inactive
same,Potency,[9],inactive
same,Potency,[20],inactive
same,Potency,[10],inactive
same,Potency,[11],inactive
same,Potency,[16],inactive
same,max response,[17],-2.6%
same,outcome,[18],inactive
CC(C)[C@]12CC(=O)[C@H](C)[C@H]1C2,outcome,[2],inactive
same,outcome,[3],inactive
same,outcome,[4],inactive
same,Potency,[19],inactive
same,Potency,[5],inactive
same,Potency,[7],inactive
same,Potency,[8],inactive
same,Potency,[9],inactive
same,Potency,[20],inactive
same,Potency,[10],inactive
same,Potency,[11],inactive
same,Potency,[12],inactive
same,Potency,[13],inactive
same,activation,[14],-0.165% and 1.56%
same,Potency,[16],inactive
same,max response,[17],2.33% and 6.9%
same,outcome,[18],inactive
Cc1cc(-c2ccc(N)c(C)c2)ccc1N,Potency,[1],> 92 µM
same,outcome,[2],inactive
same,outcome,[3],inactive
same,Potency,[19],inactive
same,outcome,[6],inactive
same,Potency,[7],inactive
same,Potency,[8],inactive
same,Potency,[9],inactive
same,Potency,[20],inactive
same,Potency,[10],inactive
same,Potency,[11],inactive
same,Potency,[13],inactive
same,Potency,[16],inactive
